Measurements reported in PMC7862700, “An all-to-all approach to the identification of sequence-specific readers for epigenetic DNA modifications on cytosine”.

Biological target: T1, ELK1 (Homo sapiens, UniProt P19419 1-428)
T1 sequence: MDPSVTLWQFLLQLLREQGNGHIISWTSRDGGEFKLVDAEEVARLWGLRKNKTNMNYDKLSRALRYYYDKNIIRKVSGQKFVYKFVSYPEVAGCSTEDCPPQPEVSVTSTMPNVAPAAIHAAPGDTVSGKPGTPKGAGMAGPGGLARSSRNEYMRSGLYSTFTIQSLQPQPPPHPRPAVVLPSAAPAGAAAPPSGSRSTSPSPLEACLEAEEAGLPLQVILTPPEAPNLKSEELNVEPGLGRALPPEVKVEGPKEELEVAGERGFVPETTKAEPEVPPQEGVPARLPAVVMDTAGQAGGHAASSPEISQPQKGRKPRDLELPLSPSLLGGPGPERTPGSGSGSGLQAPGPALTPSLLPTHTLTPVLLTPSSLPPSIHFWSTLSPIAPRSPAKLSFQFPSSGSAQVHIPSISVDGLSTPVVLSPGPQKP
Test: DAPPL (digital affinity profiling via proximity ligation, sequencing); 10 mM Tris-HCl pH 7.5, 50 mM NaCl, 1 mM DTT, 4% glycerol, room temperature, 30 min; GST-TFs on glutathione beads, 16-mer random dsDNA library, 0.1% formaldehyde crosslink after washing; high values mean tight binding
Details: protein: recombinant; tags: N-terminal GST; dsDNA, one strand shown
Procedure, shortened: (§1)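 Each value of binding signal is a hexamer's read frequency for a factor divided by the same hexamer's frequency in the tag-only sample. Barcoded, bead-captured GST fusions of human transcription factors made in yeast were pooled with that sample and incubated with 200 nmole of a random double-stranded 16-mer DNA library in Tris/NaCl/DTT/glycerol buffer at room temperature for 30 min. Washing, 0.1% formaldehyde crosslinking, proximity ligation, PCR and Illumina NextSeq500 sequencing followed.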

Row | Sequence | binding signal
1 | AGATTA | 1.02 fold enrichment (6-mer frequency, TF over GST control)
2 | TAGACA | 1.07 fold enrichment (6-mer frequency, TF over GST control)
3 | AGAATA | 1.04 fold enrichment (6-mer frequency, TF over GST control)
4 | GCGAAT | 1.07 fold enrichment (6-mer frequency, TF over GST control)
5 | TCGGCT | 1.02 fold enrichment (6-mer frequency, TF over GST control)
6 | GCGATC | 1.08 fold enrichment (6-mer frequency, TF over GST control)

Biological target: T2, GABPA (Homo sapiens, UniProt Q06546 1-454)
T2 sequence: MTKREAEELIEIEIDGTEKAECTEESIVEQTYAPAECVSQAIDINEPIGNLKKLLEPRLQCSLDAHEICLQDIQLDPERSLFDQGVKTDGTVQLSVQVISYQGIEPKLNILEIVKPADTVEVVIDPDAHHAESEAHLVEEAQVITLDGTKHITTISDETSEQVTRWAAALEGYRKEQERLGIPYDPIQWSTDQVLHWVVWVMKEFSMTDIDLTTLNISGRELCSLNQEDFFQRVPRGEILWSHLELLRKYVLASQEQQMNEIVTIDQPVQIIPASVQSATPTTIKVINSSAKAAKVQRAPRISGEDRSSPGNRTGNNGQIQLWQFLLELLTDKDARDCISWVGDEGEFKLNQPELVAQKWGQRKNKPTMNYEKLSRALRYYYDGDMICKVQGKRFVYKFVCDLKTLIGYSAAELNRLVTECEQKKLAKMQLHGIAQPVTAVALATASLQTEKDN
Test: as above
Details: protein: recombinant; tags: N-terminal GST; dsDNA, one strand shown
Procedure, shortened: as §1

Row | Sequence | binding signal
7 | TAGACA | 1.01 fold enrichment (6-mer frequency, TF over GST control)
8 | AGGCTT | 1.02 fold enrichment (6-mer frequency, TF over GST control)
9 | TAGCGC | 1.01 fold enrichment (6-mer frequency, TF over GST control)
10 | AGAATA | 1 fold enrichment (6-mer frequency, TF over GST control)
11 | TAGAAC | 1.03 fold enrichment (6-mer frequency, TF over GST control)
12 | ATCAGA | 1.11 fold enrichment (6-mer frequency, TF over GST control)
13 | GCGAAT | 1.05 fold enrichment (6-mer frequency, TF over GST control)
14 | TCGGCT | 1.03 fold enrichment (6-mer frequency, TF over GST control)
15 | GCCTAG | 1.02 fold enrichment (6-mer frequency, TF over GST control)
16 | GCGATA | 1 fold enrichment (6-mer frequency, TF over GST control)
17 | CGAATG | 1.12 fold enrichment (6-mer frequency, TF over GST control)
18 | TTAGGC | 1.02 fold enrichment (6-mer frequency, TF over GST control)
19 | GCGATC | 1.01 fold enrichment (6-mer frequency, TF over GST control)

Biological target: T3, ERG (Homo sapiens, UniProt P11308 1-479)
T3 sequence: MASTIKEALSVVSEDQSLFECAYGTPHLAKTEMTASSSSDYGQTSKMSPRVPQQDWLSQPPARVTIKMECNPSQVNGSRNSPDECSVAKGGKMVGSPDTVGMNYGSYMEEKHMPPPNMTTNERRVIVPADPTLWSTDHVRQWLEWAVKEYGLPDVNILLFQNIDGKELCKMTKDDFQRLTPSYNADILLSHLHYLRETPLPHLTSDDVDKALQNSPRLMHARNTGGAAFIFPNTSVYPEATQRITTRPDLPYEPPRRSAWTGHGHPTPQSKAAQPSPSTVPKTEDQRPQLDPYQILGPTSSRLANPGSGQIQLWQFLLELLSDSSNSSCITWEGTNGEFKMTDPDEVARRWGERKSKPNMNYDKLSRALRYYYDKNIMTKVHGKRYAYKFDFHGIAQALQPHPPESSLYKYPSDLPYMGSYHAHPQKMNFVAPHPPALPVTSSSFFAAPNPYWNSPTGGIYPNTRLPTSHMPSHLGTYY
Test: as above
Details: protein: recombinant; tags: N-terminal GST; dsDNA, one strand shown
Procedure, shortened: as §1

Row | Sequence | binding signal
20 | AGGCTT | 1.04 fold enrichment (6-mer frequency, TF over GST control)
21 | ATTAGT | 1.01 fold enrichment (6-mer frequency, TF over GST control)
22 | GCGAAT | 1.08 fold enrichment (6-mer frequency, TF over GST control)
23 | AGAACC | 1.01 fold enrichment (6-mer frequency, TF over GST control)
24 | TCGGCT | 1.09 fold enrichment (6-mer frequency, TF over GST control)
25 | GCGATA | 1 fold enrichment (6-mer frequency, TF over GST control)
26 | TTAGGC | 1.03 fold enrichment (6-mer frequency, TF over GST control)

Biological target: ELF1 (Homo sapiens, UniProt P32519 1-619)
Sequence (P32519 whole entry): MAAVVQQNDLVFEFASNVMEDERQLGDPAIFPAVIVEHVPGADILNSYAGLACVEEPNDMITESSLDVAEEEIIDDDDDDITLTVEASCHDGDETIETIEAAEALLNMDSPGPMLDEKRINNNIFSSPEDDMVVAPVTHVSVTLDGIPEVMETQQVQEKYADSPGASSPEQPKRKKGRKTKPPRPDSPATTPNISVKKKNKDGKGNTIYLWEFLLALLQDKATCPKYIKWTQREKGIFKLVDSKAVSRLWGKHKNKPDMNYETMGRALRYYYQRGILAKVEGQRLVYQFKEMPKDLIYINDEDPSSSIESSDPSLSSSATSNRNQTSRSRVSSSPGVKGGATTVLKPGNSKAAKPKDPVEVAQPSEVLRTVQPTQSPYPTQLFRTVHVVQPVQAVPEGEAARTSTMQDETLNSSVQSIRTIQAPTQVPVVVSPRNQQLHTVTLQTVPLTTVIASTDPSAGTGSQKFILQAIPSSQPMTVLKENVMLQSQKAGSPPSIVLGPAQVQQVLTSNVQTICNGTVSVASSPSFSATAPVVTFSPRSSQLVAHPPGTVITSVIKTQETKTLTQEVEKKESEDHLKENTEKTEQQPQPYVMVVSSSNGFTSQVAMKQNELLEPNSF
Test: as above
Details: protein: recombinant; tags: N-terminal GST; dsDNA, one strand shown
Procedure, shortened: as §1

Row | Sequence | binding signal
27 | AGAATA | 1.01 fold enrichment (6-mer frequency, TF over GST control)
28 | ATTAGT | 1.03 fold enrichment (6-mer frequency, TF over GST control)
29 | GATCAT | 1.01 fold enrichment (6-mer frequency, TF over GST control)
30 | TAGAAC | 1.01 fold enrichment (6-mer frequency, TF over GST control)
31 | GCGAAT | 1.11 fold enrichment (6-mer frequency, TF over GST control)
32 | CGAATG | 1.05 fold enrichment (6-mer frequency, TF over GST control)
33 | GAATGA | 1 fold enrichment (6-mer frequency, TF over GST control)
34 | CATTAG | 1.05 fold enrichment (6-mer frequency, TF over GST control)
35 | GCGATC | 1.06 fold enrichment (6-mer frequency, TF over GST control)

Biological target: T4, EHF (Homo sapiens, UniProt Q9NZC4 1-300)
T4 sequence: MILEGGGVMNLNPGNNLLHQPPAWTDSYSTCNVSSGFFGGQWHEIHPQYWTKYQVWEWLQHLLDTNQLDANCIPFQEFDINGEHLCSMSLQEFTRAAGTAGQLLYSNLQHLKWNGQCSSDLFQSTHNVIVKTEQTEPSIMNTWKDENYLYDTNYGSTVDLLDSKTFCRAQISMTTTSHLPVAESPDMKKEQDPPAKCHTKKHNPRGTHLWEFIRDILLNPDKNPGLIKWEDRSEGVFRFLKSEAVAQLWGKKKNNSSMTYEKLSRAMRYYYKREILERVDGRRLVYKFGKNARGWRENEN
Test: as above
Details: protein: recombinant; tags: N-terminal GST; dsDNA, one strand shown
Procedure, shortened: as §1

Row | Sequence | binding signal
36 | AGATTA | 1.03 fold enrichment (6-mer frequency, TF over GST control)
37 | CCAGCT | 1.06 fold enrichment (6-mer frequency, TF over GST control)
38 | ATTAGT | 1 fold enrichment (6-mer frequency, TF over GST control)
39 | CTAGGA | 1.01 fold enrichment (6-mer frequency, TF over GST control)
40 | GCGAAT | 1.17 fold enrichment (6-mer frequency, TF over GST control)
41 | TCGGCT | 1.02 fold enrichment (6-mer frequency, TF over GST control)
42 | CGAATG | 1.05 fold enrichment (6-mer frequency, TF over GST control)
43 | CATTAG | 1 fold enrichment (6-mer frequency, TF over GST control)

Biological target: SPI1 (Homo sapiens, UniProt P17947 1-270)
Test: as above
Details: protein: recombinant; tags: N-terminal GST; dsDNA, one strand shown
Procedure, shortened: as §1

Row | Sequence | binding signal
44 | AGATTA | 1.01 fold enrichment (6-mer frequency, TF over GST control)
45 | AGAATA | 1 fold enrichment (6-mer frequency, TF over GST control)
46 | TCGAAA | 1.02 fold enrichment (6-mer frequency, TF over GST control)
47 | GCGATA | 1.03 fold enrichment (6-mer frequency, TF over GST control)
48 | CGAATG | 1.03 fold enrichment (6-mer frequency, TF over GST control)

Biological target: SPIB (Homo sapiens, UniProt Q01892 1-262)
Sequence (Q01892 whole entry): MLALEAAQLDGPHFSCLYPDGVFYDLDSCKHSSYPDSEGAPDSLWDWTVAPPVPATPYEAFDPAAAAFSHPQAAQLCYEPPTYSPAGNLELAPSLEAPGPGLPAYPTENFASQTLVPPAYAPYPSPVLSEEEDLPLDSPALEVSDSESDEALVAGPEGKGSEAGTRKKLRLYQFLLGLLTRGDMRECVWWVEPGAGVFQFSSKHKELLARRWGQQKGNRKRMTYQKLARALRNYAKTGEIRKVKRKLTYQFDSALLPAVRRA
Test: as above
Details: protein: recombinant; tags: N-terminal GST; dsDNA, one strand shown
Procedure, shortened: as §1

Row | Sequence | binding signal
49 | GCCTGG | 1.04 fold enrichment (6-mer frequency, TF over GST control)
50 | GCGAAT | 1 fold enrichment (6-mer frequency, TF over GST control)
51 | GATAAA | 1.04 fold enrichment (6-mer frequency, TF over GST control)
52 | GCGATA | 1.02 fold enrichment (6-mer frequency, TF over GST control)

Biological target: T5, ELK3 (Homo sapiens, UniProt P41970 1-407)
T5 sequence: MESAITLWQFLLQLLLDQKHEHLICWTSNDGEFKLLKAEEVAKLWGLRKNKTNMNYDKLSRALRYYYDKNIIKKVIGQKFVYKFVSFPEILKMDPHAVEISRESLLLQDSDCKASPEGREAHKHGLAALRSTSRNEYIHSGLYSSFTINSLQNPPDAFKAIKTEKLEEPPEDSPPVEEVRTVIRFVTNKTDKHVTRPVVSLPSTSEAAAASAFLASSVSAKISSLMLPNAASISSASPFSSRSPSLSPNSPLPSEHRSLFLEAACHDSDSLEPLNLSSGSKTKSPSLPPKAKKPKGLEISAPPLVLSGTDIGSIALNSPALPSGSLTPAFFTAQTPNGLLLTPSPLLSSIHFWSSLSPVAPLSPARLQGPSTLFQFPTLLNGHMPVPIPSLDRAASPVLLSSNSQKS
Test: as above
Details: protein: recombinant; tags: N-terminal GST; dsDNA, one strand shown
Procedure, shortened: as §1

Row | Sequence | binding signal
53 | AGATTA | 1.03 fold enrichment (6-mer frequency, TF over GST control)
54 | CCAGAA | 1 fold enrichment (6-mer frequency, TF over GST control)
